Rows were chosen to be rich in hits. Some 27% of all compounds tested hit in one or more screens of this group.
CYP2C9 inhib = blocks human cytochrome P450 2C9; P11712; CYP2C9 Supersomes, luciferin-H conversion, luminescence; inhibition, % at 5 µM; hit rate 20% among 96,000;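 active = blocking of liver enzyme CYP2C9 beyond about 50% at 5 µM, limit read from the data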
Target sequence (P11712 whole entry, looked up): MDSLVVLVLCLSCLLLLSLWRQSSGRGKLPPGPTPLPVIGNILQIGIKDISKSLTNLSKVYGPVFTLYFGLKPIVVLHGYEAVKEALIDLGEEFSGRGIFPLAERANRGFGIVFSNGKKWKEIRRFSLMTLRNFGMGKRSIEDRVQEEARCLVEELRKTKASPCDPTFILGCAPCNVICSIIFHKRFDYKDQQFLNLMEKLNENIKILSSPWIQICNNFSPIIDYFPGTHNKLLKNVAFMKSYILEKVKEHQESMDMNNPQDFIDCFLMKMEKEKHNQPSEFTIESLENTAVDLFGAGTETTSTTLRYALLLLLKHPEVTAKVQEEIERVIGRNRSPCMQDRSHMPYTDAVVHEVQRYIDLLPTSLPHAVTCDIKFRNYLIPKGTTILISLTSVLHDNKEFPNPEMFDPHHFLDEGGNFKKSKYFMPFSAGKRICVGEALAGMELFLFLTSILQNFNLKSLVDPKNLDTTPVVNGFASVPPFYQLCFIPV
CYP2C19 activ = cytochrome P450 2C19 (human) activation | P33261 | recombinant CYP2C19, luciferin-H EGE luminescence; hits give high values; 0 = fully inhibited enzyme, 1 = untreated enzyme | activation factor at 5 µM | 96,000 tested, under 10 active | AID 1025;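 active = activation factor of at least 2 at 5 µM in the primary screen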
CYP2C19 inh = inhibitors of human CYP2C19; inhibition, % at 5 µM; hit rate 21% among 96,000; AID 778; CYP2C19 Supersomes, luciferin-H EGE luminescence, 30 min;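 active = CYP2C19 inhibition above a set limit at 5 µM in the primary screen, cut at about 50% in these data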
Cav3 T inh = blocks human Cav3.2 T-type calcium channel. hit rate 4% among 100,000. AID 449739. Cav3.2-expressing cells, Fluo-4 calcium fluorescence FDSS; hits give low values. B-score at 10 µM;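 active = single-dose well whose peak fluorescence ratio is a statistical outlier from its plate by either plate-standardised score or position-corrected B-score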
CYP2C9 act = increases human cytochrome P450 2C9 activity | P11712 | recombinant CYP2C9, luciferin-H conversion, luminescence; hits give high values; factor 1 = untreated enzyme, 0 = blocked | activation factor at 5 µM | hit rate 1.4% among 96,000;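 active = activation factor of 2 or more for CYP2C9 at a 5 µM dose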
Large screens that a line does not name were inactive.

CCOC(=O)CSC1=C(C#N)C(c2ccc(C)s2)CC(=O)N1 (stereo not drawn)	CYP2C9 inhib 95.5, CYP2C19 inh 71.6
COc1ccc(-c2csc(C3=C(O)CN(Cc4ccc(Cl)cc4)C3=N)n2)cc1OC	CYP2C9 inhib 89.4
CCN(Cc1ccccc1)C(=O)CCc1nc(-c2ccc(C)cc2)no1	CYP2C9 inhib 88.5, CYP2C19 inh 81.4, Cav3 T inh -7.5
CCN1C(=O)c2c(C)nc3ccccc3c2C1=O	CYP2C19 inh 58.3
CCOC(=O)C(Sc1ncn[nH]1)c1ccccc1 (stereo not drawn)	CYP2C19 inh 64.4
COC(=O)c1cccc(N2C(=O)C(Cl)=C(N3CCOCC3)C2=O)c1	CYP2C19 inh 61
O=C(NNC(=O)c1ccccc1Br)c1cccc(Cl)c1	CYP2C9 act 3.1
CCC(=O)c1ccc(OCCSc2ncccn2)cc1	none
Cc1cc(Cl)ccc1N=c1ssnc1Cl	none
CCOC(=O)C1=C(CSc2nc3c(cc2C#N)CCC3)OC(N)=C(C#N)C1c1ccccc1 (stereo not drawn)	Cav3 T inh -5.12 (no result: CYP2C9 inhib, CYP2C19 activ, CYP2C19 inh, CYP2C9 act)
O=C(/C=C/Nc1cccc(F)c1)c1ccco1	none
C=CCn1c(SCC(=O)Nc2sccc2C(N)=O)nc2ccc(Cl)cc2c1=O	none
Cn1c(=O)c2c(nc(N3CCN(Cc4ccccc4)CC3)n2CCSc2ncccn2)n(C)c1=O	none (no result: Cav3 T inh)
Cc1c(C(=O)NCc2ccc3c(c2)OCO3)oc2ccc(S(=O)(=O)N3CCCCCC3)cc12	CYP2C9 inhib 68
CCOc1ccc(C2N(c3ccc(F)cc3)C(=O)C3CCCN32)cc1OC (stereo not drawn)	CYP2C19 inh 65.9
CC(=O)N1N=C(c2ccc(C)cc2)OC1c1ccc(C(C)C)cc1 (stereo not drawn)	none
CCOc1ccc(C(=O)O)cc1OC	none
CCOC(=O)c1[nH]nc(-c2c(O)cc(C)cc2O)c1-c1csc(C)n1	none
CCn1c(COc2cccc(C)c2)nnc1SCC(=O)Nc1cccc(C(=O)O)c1	CYP2C9 inhib 79.1
O=C(NCc1ccco1)C1CCCCN1S(=O)(=O)c1ccc(F)cc1 (stereo not drawn)	CYP2C19 inh 61
COc1cc(OC)cc(-c2nnc(SCC(=O)N3c4ccccc4Sc4ccccc43)o2)c1	none (no result: CYP2C9 inhib, CYP2C19 activ, CYP2C19 inh, CYP2C9 act)
O=C(COC(=O)c1cc(S(=O)(=O)N2CCOCC2)ccc1Cl)Nc1ccc2c(c1)OCO2	CYP2C9 inhib 61, CYP2C19 inh 68
COCCN(CCOC)S(=O)(=O)c1ccc(C(=O)Nc2nnc(C)o2)cc1	none
O=C(O)c1ccccc1SCC(=O)N1CCCCC1	none
CCOC(=O)c1ccccc1NC(=O)CSc1nnc(COc2ccccc2)n1CC	CYP2C19 inh 89.0, Cav3 T inh -5.66
CN(Cc1ccncc1)C1CC(=O)N(c2ccc(Cl)cc2)C1=O (stereo not drawn)	CYP2C9 inhib 93.5, CYP2C19 inh 98.6
O=C(CSc1nc2c(c(=O)[nH]1)CCC2)Nc1cccc(Cl)c1	none
COc1cccc(CN2CCN(c3cccc(C(F)(F)F)c3)CC2)c1OC	none (no result: CYP2C9 inhib, CYP2C19 activ, CYP2C19 inh, CYP2C9 act)
CCCC(C(=O)NC1CCCC1)N(CCCN1CCOCC1)C(=O)c1snc(C(N)=O)c1N (stereo not drawn)	none
CC1=CC(=O)C(C(C)C)=C/C1=N/OC(=O)c1cccc([N+](=O)[O-])c1	CYP2C9 inhib 53
C=C(C)c1cccc(C(C)(C)NC(=O)N(Cc2ccccc2)Cc2ccco2)c1	CYP2C9 inhib 72 (no result: Cav3 T inh)
O=C1C=C(c2cc3ccccc3s2)CCC1	none (no result: CYP2C9 inhib, CYP2C19 activ, CYP2C19 inh, CYP2C9 act)
CCOC(=O)c1ccccc1NC(=O)COc1ccccc1	none
COc1ccc(NC(=O)C2CCCCN2S(=O)(=O)c2ccc(F)cc2)c(OC)c1 (stereo not drawn)	none
Cc1ccc(/C=C(/C#N)C(=O)NC(=O)Oc2ccccc2)cc1	none
O=c1[nH]c2ccccc2n1CCC1CCCCC1	CYP2C9 inhib 56.2, CYP2C19 inh 92.6
Cn1c(SCc2c(Cl)cccc2Cl)nc(C(F)(F)F)cc1=O	none
Cc1cc(/C=N/NC(=O)c2cccc([N+](=O)[O-])c2)c(C)n1-c1ccc(Cl)cc1Cl	Cav3 T inh -6.4
COc1cnc(SCc2c(Cl)cccc2Cl)nc1Cl	none
Cc1csc(NC(=O)CSc2nnc3c4ccccc4nc(C(C)(C)C)n23)n1	none
C=CC[n+]1c(-c2ccc(OC)c(OC)c2)csc1NNC(=O)Nc1ccccc1	none
CSc1nnc(CSCc2ccc(Cl)cc2Cl)n1-c1ccccc1	CYP2C9 inhib 69.5, CYP2C19 inh 58.6
c1ccc(CCNc2ncnc3nc[nH]c23)cc1	none
CSc1ccccc1C(=O)Nc1cccc(C)c1	none
CCOc1ccc(-c2nc(-c3ccccc3)no2)cc1OCC	none (no result: Cav3 T inh)
N#CC(=C1CCCC1)c1nc(-c2ccccc2O)cs1	CYP2C19 inh 72
CCCCC(=O)Nc1ccc(C(=O)Nc2nc(CC(=O)OCC)cs2)cc1	CYP2C9 inhib 68
COc1ccc(Cl)cc1NC(=O)Cn1cccc1	CYP2C9 act 2.8
CCOc1ccccc1N(C(=O)c1snc(C(N)=O)c1N)C(C(=O)NCCC(C)C)c1ccco1 (stereo not drawn)	CYP2C9 inhib 50
CN(C)S(=O)(=O)n1ccnc1	none
O=C(CCCn1c(=S)[nH]c2ccccc2c1=O)NC1CCCC1	none
COc1cccc(NC(=O)Cn2cc3c(n2)CCCCC3)c1	none
Cc1ccc(S(=O)(=O)N2CCOCC2)cc1NC(=O)COC(=O)CCC(=O)c1cccs1	none
Cc1cccc(-c2n[nH]c(=S)n2Cc2ccccc2)c1	none (no result: CYP2C9 inhib, CYP2C19 activ, CYP2C19 inh, CYP2C9 act)
Cn1cccc1C(=O)OCc1cc(Cl)cc2c1OCOC2	CYP2C9 act 2.2
COc1ccc(-c2cc(-n3c(C(F)(F)F)nc4ccccc43)n(CCC#N)n2)cc1	CYP2C9 inhib 72, CYP2C19 inh 63
N#Cc1c(N)n(CCCN2CCOCC2)c2nc3ccccc3nc12	CYP2C19 inh 88.7
Cc1noc(C)c1COc1cccc(C(=O)Nc2ccc(C#N)cc2)c1	none
CC1(C)C2CCC1(CS(=O)(=O)N1CCCc3ccccc31)C(=O)C2 (stereo not drawn)	CYP2C9 act 3.2 (no result: Cav3 T inh)
CCOC(=O)c1c(C)c(C(=O)NCc2cccnc2)c(C)n1C	none
CCc1cc(-c2n[nH]c(=S)n2Cc2ccccc2)cs1	CYP2C19 inh 51 (no result: Cav3 T inh)

Assay outcomes: PubChem, several laboratories
